Growth data for 15 molecules are collected here from PubChem BioAssay (NCI).

Among the test systems are NCI-H226 lung; NCI-H322M lung; HOP-62 NSCLC; NCI-H460 lung; NCI-H522 lung; A549/ATCC NSCLC; 786-0 renal; COLO 205 colon; DU-145 prostate.
What all share (assay): NCI-60 one-dose screen, 48 h (100 = growth as untreated, 0 = no growth, -100 = all killed)
Common to all, as to details: 10 µM unless noted

Molecules are shown by their SMILES. This is part of a sample that, as a whole, favours compounds with a hit. Of some 83,000 tested, about 20% had one in any assay.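 Single-dose data. Exposure time 48 hours. Values below 10 considered active.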 A number with no mark means an inactive call. Activity calls are given as the source filed them.

In the case of `CN1C(=S)N(C)C2C1NN=C1SC(c3ccccc3)=CC(=O)N12` (stereo not given), the growth in the experiment with NCI-H226 lung is 83.6%; in the experiment with NCI-H322M lung, 104%; in the experiment with HOP-62 NSCLC, 109%; with NCI-H460 lung, 103%; in the experiment with NCI-H522 lung, 87.2%; in the experiment on A549/ATCC NSCLC, 93.7%. Also, the growth was 98% in the experiment with 786-0 renal, 111% with COLO 205 colon and 106% in the experiment with DU-145 prostate.
As for `O=C(CSc1nc2sc3c(c2c(=O)n1-c1ccc(Cl)cc1)CCCC3)NNC(=O)Nc1ccc(Cl)c(C(F)(F)F)c1`, the growth is 53.4% in the experiment on NCI-H226 lung; 52.2% with NCI-H322M lung; 58.8% in the experiment with HOP-62 NSCLC; 11.8% in the experiment with NCI-H460 lung; 5.53% (active) in the experiment on NCI-H522 lung; 34% in the experiment on A549/ATCC NSCLC. The growth in the experiment with 786-0 renal is 52.2%; in the experiment on COLO 205 colon, 53.4%; in the experiment with DU-145 prostate, 32.2%.
For the molecule `COc1ccc(/C=N/Nc2ccnc3cc(Cl)ccc23)cc1Cl`, the growth in the experiment on NCI-H226 lung was 69%; in the experiment on NCI-H322M lung, -64.1% (active); in the experiment with HOP-62 NSCLC, -42.9% (active); with NCI-H460 lung it was -79% (active); in the experiment on NCI-H522 lung, -73.7% (active); in the experiment on A549/ATCC NSCLC, -41.6% (active). The values for the growth with 786-0 renal, with COLO 205 colon and in the experiment on DU-145 prostate were -94.9% (active), -82.7% (active) and -57% (active), respectively.
On to `O=C1c2c(c3c4cccnc4[nH]c3c3ccc4ccccc4c23)C(=O)N1CCO`, for which the growth is 80.7% with NCI-H226 lung; 95% with NCI-H322M lung; 64.5% in the experiment on HOP-62 NSCLC; 17.6% in the experiment on NCI-H460 lung; 52.8% in the experiment with NCI-H522 lung; 78.3% with A549/ATCC NSCLC. Also, the growth with 786-0 renal is 84%; in the experiment with COLO 205 colon, 78.4%; in the experiment on DU-145 prostate it was 87.2%.
Consider `Nc1c(C(=O)Nc2ccc(Cl)cc2)sc2nc(-c3cnccn3)cc(-c3cccs3)c12`, for which the growth in the experiment on NCI-H226 lung was 13.2%; in the experiment with NCI-H322M lung, 70.2%; in the experiment on HOP-62 NSCLC it was 44.4%; with NCI-H460 lung, 63.1%; in the experiment on NCI-H522 lung, 93%; with A549/ATCC NSCLC it was 68.8%. The figures for the growth with 786-0 renal, in the experiment with COLO 205 colon and with DU-145 prostate were 71.2%, 95.7% and 70.3%, respectively.
Take `CCN1CCN(/C(=N\c2sc(-c3ccccc3)nc2-c2ccccc2)c2ccccc2)CC1`: the growth with NCI-H226 lung is 56.2%; with NCI-H322M lung, 91.8%; in the experiment on HOP-62 NSCLC, 95.4%; in the experiment with NCI-H460 lung it was 72.1%; with NCI-H522 lung, 71.6%; with A549/ATCC NSCLC, 80.2%. For the same molecule, the growth in the experiment with 786-0 renal is 51.2%; in the experiment with COLO 205 colon, 84.5%; in the experiment with DU-145 prostate it was 93.7%.
For `Cc1nc2cnc(N)c(C#Cc3cncc(C(=O)Nc4ccc(Cl)c(C(F)(F)F)c4)c3)c2nc1C`, the growth in the experiment on NCI-H226 lung is 26.7%; with NCI-H322M lung, 64.9%; in the experiment on HOP-62 NSCLC it was 56.8%; in the experiment on NCI-H460 lung it was 53.8%; in the experiment with NCI-H522 lung, 89.5%; with A549/ATCC NSCLC, 56.6%. For the same molecule, the results for the growth in the experiment on 786-0 renal, in the experiment with COLO 205 colon and in the experiment with DU-145 prostate were 64.3%, 28.5% and 69.4%, respectively.
`COc1cccc(COc2ccc(/C=C3/C(=O)Nc4cc(Cl)ccc43)cc2)c1`: the growth in the experiment with NCI-H226 lung was 84.9%; with NCI-H322M lung, 83.9%; with HOP-62 NSCLC, 85.4%; in the experiment with NCI-H460 lung it was 103%; in the experiment with NCI-H522 lung it was 84%; with A549/ATCC NSCLC it was 92.4%. Moreover, the figures for the growth in the experiment on 786-0 renal, in the experiment on COLO 205 colon and with DU-145 prostate were 102%, 102% and 98.5%, respectively.
Take `Cc1cc2nc3c4cc(Cl)ccc4n(CC(=O)NCCN(C)C)c3nc2cc1C`: the growth in the experiment on NCI-H226 lung was 25.7%; with NCI-H322M lung, 83.7%; in the experiment with HOP-62 NSCLC, 73.7%; with NCI-H460 lung, -69.9% (active); in the experiment on NCI-H522 lung, 91.8%; in the experiment on A549/ATCC NSCLC, 89.4%. The growth in the experiment with 786-0 renal was -92.4% (active); in the experiment on COLO 205 colon it was 76.8%; with DU-145 prostate, 94.4%.
For the molecule `N#Cc1nc(-c2ccccc2)oc1S(N)(=O)=O`, the growth in the experiment on NCI-H226 lung is 103%; in the experiment on NCI-H322M lung, 100%; in the experiment with HOP-62 NSCLC, 111%; in the experiment on NCI-H460 lung it was 93.3%; in the experiment with NCI-H522 lung, -44.5% (active); in the experiment on A549/ATCC NSCLC, 101%. For the same molecule, the growth with 786-0 renal was 51.1%; in the experiment with COLO 205 colon it was 96.7%; in the experiment on DU-145 prostate it was 82.5%.
`C[C@@H](Nc1c(C#N)cnc2ccc(-c3cnc(N)nc3)cc12)c1ccccc1`: the growth was 18.8% with NCI-H226 lung; -6.52% (active) in the experiment with NCI-H322M lung; 31.1% in the experiment with HOP-62 NSCLC; 13.3% in the experiment on NCI-H460 lung; -2.38% (active) in the experiment with NCI-H522 lung; 15.8% in the experiment with A549/ATCC NSCLC. The growth was 13.5% in the experiment on 786-0 renal, 17.3% in the experiment on COLO 205 colon and 12.8% in the experiment on DU-145 prostate.
Take `CN1CCc2c(sc3ncnc(N/N=C/c4ccc(Cl)c(Cl)c4)c23)C1`: the growth in the experiment on NCI-H226 lung was 56.9%; in the experiment with NCI-H322M lung, -3.96% (active); with HOP-62 NSCLC, 69.7%; with NCI-H460 lung, 0.478% (active); in the experiment on NCI-H522 lung, 89.9%; with A549/ATCC NSCLC, 21.8%. Besides, the growth was -57.1% (active) with 786-0 renal, 36.1% in the experiment on COLO 205 colon and 48.9% in the experiment on DU-145 prostate.
In the case of `CN1CCN(Cc2ccc(NC(=O)c3cncc(C#Cc4cnc5[nH]ncc5c4)c3)cc2C(F)(F)F)CC1`, the growth in the experiment with NCI-H226 lung is 20.4%; with NCI-H322M lung it was 45.8%; in the experiment with HOP-62 NSCLC, 50.8%; in the experiment with NCI-H460 lung, 11.1%; in the experiment with NCI-H522 lung it was 50.9%; in the experiment with A549/ATCC NSCLC, 34.3%. Moreover, the growth was 45.7% in the experiment on 786-0 renal, 21.1% in the experiment with COLO 205 colon and 32.8% in the experiment with DU-145 prostate.
With `Clc1ccc2c(NCCCN3CCOCC3)c3oc4ccc(Cl)cc4c3nc2c1`, the growth in the experiment on NCI-H226 lung is 38.4%; in the experiment on NCI-H322M lung, 48.5%; in the experiment on HOP-62 NSCLC, 67.2%; in the experiment with NCI-H460 lung it was 13%; with NCI-H522 lung, 44.9%; with A549/ATCC NSCLC, 53.9%. Besides, the growth in the experiment with 786-0 renal is -22.4% (active); in the experiment with COLO 205 colon it was 44.5%; in the experiment with DU-145 prostate it was 57.2%.
In the case of `O=C(CSc1nnc(-c2ccc3nc(-c4ccc(Cl)cc4)[nH]c3c2)o1)Nc1ccc(C(=O)/C=C/c2ccc(Cl)cc2)cc1`, the growth with NCI-H226 lung was 86%; in the experiment on NCI-H322M lung, 95.4%; with HOP-62 NSCLC, 97.9%; in the experiment with NCI-H460 lung, 102%; in the experiment on NCI-H522 lung it was 88.4%; with A549/ATCC NSCLC, 95.5%. Besides, the growth was 92.6% with 786-0 renal, 118% with COLO 205 colon and 111% with DU-145 prostate.
